# The full list was thinned out, with hits kept by preference.
# Pf Dd2 inh – qHTS Primary assay for Inhibitors of Plasmodium falciparum Dd2 growth in vitro | AID 1347417, 2020 | 120,000 compounds, 4.3% hits | Potency, µM (doses to about 28.9 µM), inactives show at the highest dose activity, negative = inhibition, hits mostly inhibitors | P. falciparum Dd2 growth, SYBR Green, 72 h; active = well fitted inhibition curve with a large enough effect;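 note: plate controls were DMSO vehicle for no effect and reference drug for full effect; nearly all actives have a fitted effect of over 65% in size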
#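 Infected erythrocytes (Dd2, 0.3% parasitemia, 2.5% hematocrit final) are added to compound in RPMI-1640/Albumax II medium, grown 72 h at 37C in low oxygen, then lysed with saponin/Triton-X containing SYBR Green and read by fluorescence.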
# Active calls of the source: *; i = inactive; [ ] = another dose, or the depositor's remark. Potency is the fitted concentration of half-maximal effect.
SMILES,Pf Dd2 inh
COC(=O)CC1Oc2ccc(F)cc2-n2cc(-c3ccc(Cl)cc3)nc21 (centres undefined),11µM*
CCCNC(=O)c1ccc(-n2c(-c3ccccc3)cc3c2CCCCC3)cc1,-27%
Oc1ccc(CN2CCCCC2c2nc(CCOCC3CC3)no2)cc1 (centres undefined),i
Cc1cc(Cn2cc3c4c(cccc42)[C@H](CC(C)C)N[C@H](C(=O)NCCN2CCOCC2)C3)no1,-6%
COc1ccc(NC(=O)c2c(C)oc3ccc(O)c(CN4CCCC(C)C4)c23)cc1Cl (centres undefined),0.4µM*
COc1ccc(Cl)cc1C(=O)NCc1nnc2ccc(-c3ccc(C)c(C)c3)nn12,-16%
COc1ccc(-c2nnc3ccc(N(C)Cc4ccccc4)nn23)nc1,7.9µM*
CC(C)c1ccc(CC(=O)N2CCCc3ncc(C(=O)NCCN4CCCC4)cc32)cc1,-7%[44.1 µM]
O=C(O)c1ccc2c(c1)N(Cc1ccc(F)cc1Cl)C(=O)c1ccccc1S2,i
COc1cccc(S(=O)(=O)NCCc2noc(-c3cccnc3)n2)c1,-1%
Cc1ccc(NC(=O)Cn2c(C)cc3nc4n(c(=O)c32)CCCC4)c(Cl)c1,i
CNC(=O)[C@@H]1CN(C(=O)c2nccc3ccccc23)C[C@H]1CO,11%
CC1=C[C@@H](CNC(=O)COCC(=O)O)[C@H](C(C)C)C[C@H]1CC(=O)N1CCCC1,19%[44.1 µM]
CCCN(CCC)CCCNC(=O)C1CCN(S(=O)(=O)c2cccc3nsnc23)CC1,i
CCN1CC(C(=O)NCc2cccc(OCc3ccccc3)c2)CC1=O (centres undefined),12%
Cc1ccc(S(=O)(=O)c2nc(-c3cccc(C)c3)oc2N2CCN(c3ccccc3)CC2)cc1,10µM*
CCCc1noc(-c2cn(C3CCN(C(=O)c4ccc(C)cc4)CC3)nn2)n1,8%
COCCNC(=O)c1nc(-c2cccc(C(F)(F)F)c2)c2ccccn12,i
Cn1ncc(CN2CCCC23CCN(c2ccc(C(F)(F)F)cn2)CC3)c1C1CC1,11µM*
CCN1CCCC2(Cc3ccccc3CN(C(=O)CCC(=O)O)C2)C1 (centres undefined),17%
COc1ccc(-c2cc(N3CCCC(NC(=O)c4ccc5[nH]ccc5c4)C3)n[nH]2)cc1 (centres undefined),10µM*
Cc1cnc(-c2ccncc2)n1C1CCN(C(=O)C2CC2)CC1,6%
CCOC(=O)c1c(C)oc2nc(C)nc(Nc3cccc(OC)c3)c12,-9%
COc1ccc(-c2ccc3nnc(CNC(=O)c4ccc[nH]4)n3n2)cc1,18%
CNC(=O)c1cccc(-c2cnc(Nc3cccc(C(F)(F)F)c3)c3c2CCO3)c1,i
SMILES,Pf Dd2 inh
Cc1cncc(-c2ccc(S(N)(=O)=O)cc2F)c1,2%
COc1ccc(CNC(=O)N(C)C2CCc3nn(CC4CC4)c(=O)n3CC2)cc1 (centres undefined),19%
CCOc1ccc(CCNC(=O)c2cc3c(=O)n(CC)c4ccccc4c3s2)cc1OCC,11%
CCc1nc(-c2c3n(c(=O)n(Cc4ccc(OC)cc4)c2=O)CCCCC3)no1,-25%
Cc1ccc(S(=O)(=O)c2cn(Cc3ccccc3)c3cc(N4CCCC4)c(F)cc3c2=O)cc1,6.3µM*
Cn1ccc(C(=O)NCc2nnc3n2C(C(=O)NCC2CC2)CC3)n1 (centres undefined),-8%
COc1cccc(-c2cc(C(=O)Nc3ccc(F)cc3)[nH]n2)c1,2.5µM*
O=C(O)C1CCc2nnc(C3CCN(C(=O)c4cccc(Cl)c4)C3)n21 (centres undefined),18%
O=C1COc2ccc(-c3ccc4c(c3)OCO4)nc2CN1Cc1ccc(F)cc1,-13%[44.1 µM]
COc1ccc([S+](=O)([O-])c2nnn3c2nc(NCc2ccncc2)c2ccccc23)cc1,-15%
Cc1ccc(Oc2c(C(F)(F)F)oc3cc(OCC(=O)NC4CCCCC4)ccc3c2=O)cc1,-30%
COCCNC(=O)c1ccc2c(c1)N(C)C(CC(=O)NCC(C)(C)C)CO2 (centres undefined),-9%
Cn1cnnc1CC1CCN(S(=O)(=O)c2ccccc2)CC1,31%
CC(C)Cn1nc2n(c1=O)CCN(S(=O)(=O)Cc1ccccc1)CC2,3%
Cc1ccc2c(c1)nc1n2[C@@H](CNC(=O)c2ccc(C#N)cc2)COC1,i
CC(=O)N1c2ccc(S(=O)(=O)NCC3CCC(C(=O)Nc4ccc(F)cc4)CC3)cc2CC1C (centres undefined),i
O=[S+]([O-])(c1ccncc1)c1nnn2c1nc(N1CCOCC1)c1ccccc12,-16%
CCCC1(CO)CCCN(C(=O)CCn2ccc(=O)[nH]c2=O)C1 (centres undefined),-19%
O=C(CCn1ccc(=O)[nH]c1=O)N1CCN(Cc2ccccc2)CC(O)C1 (centres undefined),-17%

# Source: PubChem (National Center for Advancing Translational Sciences (NCATS))
